ChEMBL document CHEMBL4888484, “Replenishing the malaria drug discovery pipeline: Screening and hit evaluation of the MMV Hit Generation Library 1 (HGL1) against asexual blood stage Plasmodium falciparum ,using a nano luciferase reporter read-out” (2022)
The whole screen tested about 4,800 compounds, of which about 410 (8.5%) showed an effect of 50% or more. The entries come from a sample that favours strong results as a whole.

Each compound was assayed on Plasmodium falciparum (assay: Confirmatory screen in NF54 pLDH assay, in single point, at 2uM, 72h). Details: timepoint 72 hour.
Assay type: functional, Erythrocyte

SMILES	% Inhibition
CCc1nc2cc(N3CCC(C(=O)Nc4ccc5c(c4)OCO5)CC3)cnc2nc1CC	8%
CCNS(=O)(=O)c1cc(C)ccc1C	8%
O=C(CCCc1ccccc1)Nc1cc(C2CC2)nn1-c1nc(-c2ccccc2)cc(=O)[nH]1	36%
Cc1ccc(C2C(C(=O)N3CCC(C)CC3)CCC(=O)N2C)cc1 (configuration not stated)	-1%
COc1ccc(-[n+]2c(-c3ccc(-c4ccccc4)cc3)cn3c2COCC3)cc1	60%
Cc1ccc(C2c3ccsc3CCN2CCC(=O)N2CCN(C(=O)Cc3cccs3)C(C)C2)cc1 (configuration not stated)	26%
Cn1c(-c2ccc(Br)cc2)c[n+](CC(=O)c2ccc(Br)cc2)c1N	-4%
CC1CN(C)C(C)c2c1oc1ccc(N)cc21 (configuration not stated)	-17%
CNCCc1c(-c2ccccc2)[nH]n(-c2ccccc2)c1=O	69%
O=S(=O)(c1ccccc1C(F)(F)F)N1CC[C@]2(CCN(c3cccnc3)C2)C1	10%
Oc1csc(Cc2nc(C(F)(F)F)cs2)n1	-4%
CCOCC(=O)Nc1ccc(OC(F)(F)F)cc1	-14%
Cc1cncn1C1CCN(C(=O)C2(Cc3ccccc3)CC3CCC2C3)CC1 (configuration not stated)	-1%
O=C(NCCc1ccc(O)cc1)c1ccc2n[nH]c(=O)n2c1	-20%
Cc1cccc([C@@H](NC(=O)Nc2ncco2)C(F)(F)F)c1	-15%
NC(=O)N1CCC[C@H]1C(=O)NC1CC(=O)N(C2CC2c2ccccc2)C1 (some centres not stated)	8%
Cc1nc2cccnc2n1-c1cc(C(=O)NCC[C@H](C)N2CCCC2)ccc1Cl	8%
Cc1c(C(=O)Nc2cccc(S(=O)(=O)NC3CC3)c2)cnn1C	12%
Cc1cc(C(=O)Nc2cc(C)nn2C)nc(N(C)C)n1	8%
CCCc1ccc(OCCNC(=O)C2CCCC2)cc1	3%
O=C(CN1CCOC2CCCCC21)N1CCOC2CCCCC21 (configuration not stated)	-9%

SMILES	% Inhibition
NC(=O)C1CCN(CCC(=O)N2CCc3cc4ccc3[C@@H]2c2cccc(c2)OCCCNC(=O)c2cc(ccc2O)O4)CC1	93%
C[C@H]1CCCN(c2nc(-c3ccccn3)nc3ccccc23)C1	98%
CCc1cc(C(=O)N2CCC[C@H](C)C2)c2c(C3CC3)nn(-c3ccccc3)c2n1	4%
Cn1ncc2c(N3CC(=O)N(C4CC4)C3)ncnc21	-15%
CCC(CC)(NCC(=O)NC1CC1)c1ccc(Cl)cc1	-1%
COc1cccc(-c2cc3c(N4CCC(C(=O)NC[C@H]5CCCO5)CC4)nccn3n2)c1	5%
O=C(NCCc1cccnc1)OCC(F)(F)F	-19%
COc1cc2c(cc1Cl)-n1cccc1C1(CCNCC1)N2	-15%
Cc1c(S(=O)(=O)NCCn2nc(C(F)(F)F)cc2C)cnn1C	8%
Cc1nnc(Cn2nnc(C(=O)NCC3(CC(C)C)CCC3)c2C)o1	-24%
CC(C)c1nc(O)cc(CN2CCCCC2)n1	4%
O=S(=O)(c1cccc(Cl)c1)N1CCc2nc(N3CCCCC3)nc(Oc3ccccc3)c2C1	78%
O=C(Nc1nc2cccc(Cl)c2o1)c1cccc(F)c1	92%
O=C(Nc1ccc(Cn2ccnc2)cc1)c1cc2ccccc2cc1OC(F)F	-12%
CC(=O)N(CCN1CCOCC1)[C@H]1CCN(S(=O)(=O)c2cccc(Cl)c2)C1	9%
Cc1cc(C(=O)NCc2ccncc2)no1	-10%
CN(Cc1ccc(F)cc1Cl)[C@H]1CCc2nnc(C3CCOCC3)n2CC1	-4%
Clc1ccc(COc2ccc(CNC3CCCCC3)cc2Br)cc1	-12%
Oc1ccc(-c2nnc(-c3ccc(O)cc3)nn2)cc1	22%
O=C(N[C@H]1CC12CC2)c1ccncc1F	-22%
C=CCNC(=NC)NC1CCN(c2cc(OC)cc(OC)c2)CC1	7%

SMILES	% Inhibition
Clc1ccccc1COc1ccc(CNC2CCCCC2)cc1	7%
CS(=O)(=O)n1c(CCCc2ccccc2)nc2ccccc21	15%
Cc1ccc(S(=O)(=O)Nc2cccc(-c3csc(C)n3)c2)cc1	10%
O=C1c2ccccc2C(c2ccc(NC(=O)c3cccc4ccccc34)cc2)(c2ccc(NC(=O)c3cccc4ccccc34)cc2)c2ccccc21	42%
C[C@H]1C(=O)N(C)C[C@@H](CNS(=O)(=O)c2ccccc2)N1Cc1cccnc1	9%
Clc1ccc(-c2onc3c2CCCC3)cc1	9%
NC(=O)c1cc(Cl)c(Cl)c(Cl)c1	-22%
COc1ccc(-c2cc3ncc(C(=O)c4cc(Cl)ccc4O)cn3n2)cc1	78%
COc1ccccc1C1CC1c1nc(CC(=O)NC2CCCC2)no1 (configuration not stated)	-5%
CC[C@H](C)NC(=O)c1cn(-c2cccc(C)n2)cn1	13%
O=C1CCC[C@H](O)N1Cc1ccc(F)cc1	8%
NS(=O)(=O)N1CCN(Cc2ccn(C3CCCC3)n2)CC1	9%
Cc1ccc(C(=O)Nc2ccc(N3CCN(CCC#N)CC3)cc2C(=O)O)cc1	-6%
CCOc1ccc(C(=O)N2CCN(c3nnc4ccccn34)CC2)cc1	8%
COc1ccc(C(=O)N(CCO)CCN2CCOCC2)c(OC2CCCC2)c1	11%
Cc1noc(C)c1NC(=O)CCS(=O)(=O)c1ccc2ccccc2c1	4%
CC[N+](CC)(CC(=O)OC1CC2CCC1(C)C2(C)C)CC(=O)OC1CC2CCC1(C)C2(C)C (configuration not stated)	92%
O[C@@H](CNCc1ccsc1C(F)(F)F)c1cc(Cl)c2c(c1)OCCO2	29%
COc1ccc2c(c1)CN(C(=O)C1CC3CCC1C3)CC2 (configuration not stated)	11%
COc1cccc(CNC(=O)Cn2c(=O)n(C)c(=O)c3c2c(-c2ccccc2)cn3C)c1OC	-10%
Cc1cc(C)c(S(=O)(=O)Cc2ccccc2)c(O)n1	12%

SMILES	% Inhibition
O=c1[nH]c(=O)n(Cc2cc(Cl)cc3c2OCOC3)cc1Cl	12%
Cc1cc([C@H](Nc2ccccn2)c2cccnc2)c(NC(=O)c2ccccc2)s1	4%
Cc1ccc(NC(=O)c2c(C)nc3sc(C(=O)NCc4ccccc4)c(N)c3c2-c2ccccc2Cl)c(C)c1	87%
CCN1C(=O)CN(C(=O)c2cccc(C)c2)CC12CCOCC2	9%
Cc1cc(C)cc(CN2CCCN(c3ccc(C)cc3NC(=O)Cc3ccc(F)cc3)C2=O)c1	13%
COc1ccc(Nc2nnc(-c3ccc(NC(=O)C(=O)NCCCn4ccnc4)cc3)s2)cc1	76%
COc1ccc2c(c1)CCN2S(=O)(=O)c1ccc2c(c1)OCCO2	-4%
Cc1cc(C)n(S(=O)(=O)c2ccc3c(c2)OCCO3)n1	7%
COc1cc2c(cc1CNc1nc(N)nc3c1CCNCC3)CCC2	11%
CC(C)(C)NC(=O)C1CCN(C[C@@H]2CC=CCC2)CC1	10%
CCn1c(C)c(C)c2cc(C(=O)Nc3cccc(S(=O)(=O)N4CCOCC4)c3)ccc21	4%
CCN1CCN(CC(=O)N2N=C(c3ccc(C)c(C)c3)C[C@H]2c2cccn2C)CC1	2%
c1cn2cnnc2c(N(CC2CC2)CC2CC2)n1	-5%
N#Cc1ccc(O)c(NC(=O)c2snc(O)c2Cl)c1	-3%
CO[C@H]1CCOC2(CCN(C(=O)c3ccccc3F)CC2)C1	9%
O=S(=O)(NC1CCCCC1)c1ccc(Cl)c(S(=O)(=O)NC2CCCCC2)c1	6%
Cn1cc(C(=O)NCC2CCN(S(=O)(=O)c3cccs3)CC2)cn1	2%
CCOc1ccc(CNC(=O)c2sccc2NC(=O)c2cnccn2)cc1	-15%
C[C@H]1CCC[C@@H](NCCc2ccccc2)CCC/C=C/c2cc(O)cc(O)c2C(=O)O1	72%
